Out of some 330,000 compounds screened, about 7,300 (2.2%) were called active.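 Rule for the calls: active = inhibition of at least 40%; inactive = the rest.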 The full list was thinned out, with actives kept by preference.
Assay: growth inhibitors of tim10-1 mutant yeast, primary screen, luminescence, uHTS (AID 463190);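 note: mutant grown at 25 °C; 0% = DMSO wells with yeast and 100% = wells holding no yeast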
Conditions: S. cerevisiae tim10-1 ts strain growth, BacTiter-Glo, 24 h; at 20 µM; stronger effect = higher value
For `Cc1ccc(-c2csc(-c3c[nH]c4ccccc34)n2)cc1`, the inhibition was 60.4% (active).
In the case of `COc1cc(NS(=O)(=O)c2ccc3ccccc3c2)c2ncccc2c1`, the inhibition is reported as 40.5% (active).
With `COc1ccc2nc(C)cc(Nc3cccc(C(=O)O)c3)c2c1` the inhibition was -1.42% (inactive).
With `Cc1cccc(CN2CCC(CNC(=O)Nc3ccc(F)c(Cl)c3)CC2)c1` the inhibition was 41.3% (active).
With `COc1ccccc1N1CC(C(=O)Nc2ccc(S(=O)(=O)N3CCOCC3)cc2)CC1=O` (centres undefined) the inhibition was 4.85% (inactive).
For `COc1ccc(CN2CC[C@H]3C=CC[C@@H](C(=O)N4CCOCC4)[C@H]3C2=O)cc1OC`, the inhibition was 6.76% (inactive).
For `CCNC(=S)Nc1ccc(OC(F)(F)F)cc1`, the inhibition was 14.5% (inactive).
With `COc1ccc(Cl)cc1NC(=O)[C@@H]1CCCN1C(=O)c1cccs1` the inhibition was 33.9% (inactive).
For `CC(C)CN(C(=O)COC(=O)c1ccc(Cl)c(N)c1)c1c(N)n(Cc2ccccc2)c(=O)[nH]c1=O`, the inhibition was 2.64% (inactive).
With `CC(=O)c1cc(C#N)c(SCC(=O)Nc2nccs2)nc1C` the inhibition was -56.3% (inactive).
For `O=C(COC(=O)CCc1ccc(S(=O)(=O)N2CCOCC2)cc1)Nc1cccc(Cl)c1`, the inhibition was 5.19% (inactive).
For `Cc1cc(N)n2nc(-c3ccc(C(C)(C)C)cc3)cc2n1`, the inhibition was 57% (active).
With `CCn1c(Cc2ccccc2)nnc1SCc1nc2ccccc2c(=O)[nH]1` the inhibition was 8.33% (inactive).
With `CC1CCCCC1NC(=O)COc1ccc(C#N)cc1` (centres undefined) the inhibition was -1.06% (inactive).
In the case of `Cc1nn(Cc2ccccc2)c2c1C(c1ccccc1)C(C#N)=C(N)O2` (centres undefined), the inhibition is reported as 30.9% (inactive).
In the case of `CCCc1[nH]nc2c1C(c1ccc(OC(=O)c3ccco3)cc1)C(C#N)=C(N)O2` (centres undefined), the inhibition is reported as 8.03% (inactive).
For `CC1Cc2ccccc2N1CC(=O)Nc1ccc2c(c1)OC(F)(F)O2` (centres undefined), the inhibition was 20.8% (inactive).
In the case of `Cc1ccc(Oc2ccc3c(c2)C(=O)N(c2cccc4cccnc24)C3=O)cc1`, the inhibition is reported as 18.3% (inactive).
With `Cc1cccnc1NC(=O)c1cccc(S(=O)(=O)N2CCN(c3ccc(F)cc3)CC2)c1` the inhibition was 23.8% (inactive).
In the case of `COc1ccc(C(C)=O)cc1COc1ccc(Cl)c(C)c1`, the inhibition is reported as 3.35% (inactive).
For `Cc1ccc(C(=O)Nc2c(C#N)c(C)c(C)n2Cc2ccccc2)cc1`, the inhibition was 17.9% (inactive).
For `O=[N+]([O-])c1cc(C(F)(F)F)ccc1NN=C1CCCC1`, the inhibition was -6.28% (inactive).
For `COCCN(C(=O)COC(=O)Cc1cccc(OC)c1)c1c(N)n(Cc2ccccc2)c(=O)[nH]c1=O`, the inhibition was 0.462% (inactive).
With `O=C1/C(=C\c2ccccc2Cl)SC(=S)N1CCC(=O)N1CCCc2ccccc21` the inhibition was 41.3% (active).
For `O=C1c2ccccc2S(=O)(=O)N1CC(O)Cn1c2ccccc2c2ccccc21` (centres undefined), the inhibition was 60.7% (active).
For `O=C1COc2ccc(C(=O)COC(=O)c3cccnc3Cl)cc2N1`, the inhibition was -6.62% (inactive).
With `O=[N+]([O-])c1c(NCCO)cc(Sc2nc3ccccc3s2)c2nonc12` the inhibition was 42.6% (active).
For `CCC(C)[C@@H](C(=O)N1CCNCC1)n1cc(CCCCN)nn1` (some centres undefined), the inhibition was -13.3% (inactive).
In the case of `Nc1ccccc1/C=N\N=C/c1ccccc1N`, the inhibition is reported as 7.02% (inactive).
For `COc1ccc(Cl)cc1NC(=O)Cn1nc(-c2ccc(C)cc2)n(C)c1=S`, the inhibition was 2.15% (inactive).
For `CCOC(=O)c1c(-c2ccccc2)oc2ccc(OCC(=O)NN)cc12`, the inhibition was 45.4% (active).
For `O=C(NCCc1ccccc1)Oc1ccc(Cl)cc1`, the inhibition was 13.9% (inactive).
For `O=C(CCN1C(=O)c2ccncc2C1=O)Nc1cc(F)ccc1F`, the inhibition was 7.78% (inactive).
In the case of `COc1ccc2c(c1)cc1n2CCN=C1NN`, the inhibition is reported as 43.7% (active).
With `Cc1cc(F)ccc1NC(=O)C(C)n1c2ccccc2c2nc(=O)cc(C)n21` (centres undefined) the inhibition was 13.9% (inactive).
With `CC(=O)N1N=C(c2ccccc2)OC1c1cccnc1` (centres undefined) the inhibition was 7.21% (inactive).
With `Cc1nc(NC(=O)c2cccc(Cl)c2)sc1-c1csc(Nc2cccc(Cl)c2)n1` the inhibition was -8.28% (inactive).
For `Cc1cc(/C=C(/C#N)C(=O)Nc2ccc(Cl)cc2)c(C)n1-c1cccnc1`, the inhibition was 20.6% (inactive).
In the case of `c1ccc(-c2cc(-c3ccccc3)[nH]n2)cc1`, the inhibition is reported as 7% (inactive).
In the case of `CC(C)c1ccc(NC2CCCN(C(=O)c3ccncc3)C2)cc1` (centres undefined), the inhibition is reported as 8.48% (inactive).
For `Cc1ccc2nc(N(CCN(C)C)C(=O)C3=COCCO3)sc2c1`, the inhibition was 44.8% (active).
With `CCN(CC)S(=O)(=O)c1ccc(N2CCCC2)c(NC(=O)c2ccc([N+](=O)[O-])o2)c1` the inhibition was 31.3% (inactive).
In the case of `CCCCCCCC(=O)NC(Nc1ccccc1OC)C(Cl)(Cl)Cl` (centres undefined), the inhibition is reported as -1.41% (inactive).
With `CC(C)NC(=O)/C(C#N)=C\c1ccc(N(C)C)c(Br)c1` the inhibition was 53.6% (active).
For `CCOC(=O)NNc1cc(C(F)(F)F)ccn1`, the inhibition was -3.69% (inactive).
In the case of `O=C(CSc1nnc(CN2CCCC2)n1-c1ccc(F)cc1)c1ccc2c(c1)OCO2`, the inhibition is reported as 14.8% (inactive).
With `CCc1ccc(C(CNc2nc(C(F)(F)F)nc3ccccc23)N(C)C)cc1` (centres undefined) the inhibition was 29.3% (inactive).
With `COc1ccc(C(=O)NC(=S)NNC(=O)c2c(-c3ccccc3)noc2C)cc1` the inhibition was 41.5% (active).
In the case of `Cc1ccc(S(=O)(=O)NC2CCCCCC2)cc1`, the inhibition is reported as 21.3% (inactive).
For `O=C(Oc1ccc(-c2nc(-c3ccccn3)no2)cc1)c1ccccc1`, the inhibition was 51.2% (active).
For `FC(F)(F)c1cccc(NC(=S)Nc2cccc(Cl)c2)c1`, the inhibition was 48.1% (active).
In the case of `COC(=O)c1c(NC(=O)C(=O)N2CCCCC2)sc2c1CC(C)(C)OC2`, the inhibition is reported as 8.07% (inactive).
In the case of `CC1=CC(C)(C)Nc2ccc(OC(=O)CN3C(=O)C4CCCCC4C3=O)cc21` (centres undefined), the inhibition is reported as 42.7% (active).
In the case of `Cc1ccc(NC(=O)CCC(=O)N2CCC(c3ccccc3)=N2)cc1S(=O)(=O)N1CCCCC1`, the inhibition is reported as -15.3% (inactive).
For `CCn1nc(C(=O)NNS(=O)(=O)c2cc(/C=C/C(=O)O)cc(OC)c2OC)c2ccccc2c1=O`, the inhibition was -3.64% (inactive).
For `Cc1cc2c(c(=O)n1C)C(C(C)C)C(C#N)=C(N)O2` (centres undefined), the inhibition was -3.2% (inactive).
With `Cc1ccc(-c2csc(NC(=O)Cn3[nH]c(=O)c4ccccc4c3=O)n2)cc1` the inhibition was 31.6% (inactive).
For `Cc1ccc(NC(=O)CSc2cccc3cccnc23)c(C)c1`, the inhibition was 25.4% (inactive).
In the case of `CN(NS(=O)(=O)c1cccs1)c1ncc(C(F)(F)F)cc1Cl`, the inhibition is reported as 15.9% (inactive).

Reference: PubChem BioAssay AID463190 (Sanford-Burnham Center for Chemical Genomics, 2010)
